Screen size: about 48,000 compounds; about 13,000 (27%) showed an effect of 50% or more. Some of the results follow.
Test system: Wolbachia pipientis
Experiment: Anti-Wolbachia Cell-Based Screen
Assay type: functional
Set-up: scale not given: in the data most compounds retested in dose-response had high values
Details: 5 µM

Row | SMILES | Percent Effect
1 | COc1cccc(N2CCN(C(=O)CO)CC2=O)c1 | 5.099%
2 | CCOCC1CN(C(=O)c2ccco2)Cc2nn(C)cc21 (centres undefined) | 6.633%
3 | CNC(=O)c1cccc(CCNC2CCSc3ccccc32)c1 (centres undefined) | -5.556%
4 | COc1cc2nc3n(c(=O)c2cc1OC)CCN(C(=O)C1CC1)CC3 | 109.5%
5 | Cc1nc(CC(=O)N2CCCC2c2nc(C(C)C)no2)cs1 (centres undefined) | -8.92%
6 | O=C(NCC1CC2(CO1)CN(Cc1cccs1)C2)C1CCC1.O=C(O)C(F)(F)F (centres undefined) | 112.2%
7 | Cc1cnc(NS(=O)(=O)c2cccc(C#N)c2)s1 | -4.999%
8 | CCCC(=O)NCc1ccc(N2CCCCC2)cc1 | -2.635%
9 | CN1CCCC2(CCN(c3cccc(C(F)(F)F)n3)C2)C1=O (centres undefined) | -13.28%
10 | Cc1cc(C(=O)N2CCC3(CC2)CC(c2cccnc2)C(=O)N3)no1.O=C(O)C(F)(F)F (centres undefined) | 102.9%
11 | Cn1cc(C(=O)NCCC(=O)N2CCCCC2)c(-c2cccnc2)n1 | -19.31%
12 | CN1C(=O)CCc2cc(NC(=O)C3CCCC3)ccc21 | -13.79%
13 | CC(C)Nc1nc2c(s1)C(=O)CN(C(=O)NCCc1ccccc1)C2 | 113.9%
14 | COCCN1C(=O)CCC12CCCN(Cc1ccccc1F)C2.O=C(O)C(F)(F)F.O=C(O)C(F)(F)F (centres undefined) | -19.88%
15 | CCC(CC)c1cc(C(=O)N2CCN(CC(N)=O)CC2)on1 | 14.59%
16 | COc1ccccc1NCC(=O)Nc1cnn(Cc2ccccn2)c1 | -4.871%
17 | O=C(NCCNS(=O)(=O)c1ccc2c(c1)CCC2)c1ccccc1 | 4.416%
18 | CN1CCCN(S(=O)(=O)c2cnn(C)c2)c2cc(Cl)ccc21 | -13.02%
19 | CNS(=O)(=O)c1cccc(CNc2ccc(C#N)cn2)c1 | 2.285%
20 | CSc1nsc(NC(=O)N2CCc3ccccc3C2)n1 | 111%
21 | CN(c1ccc(OCc2cnc(Cl)s2)cc1)S(C)(=O)=O | 2.089%
22 | O=C(Cn1cc(NC(=O)c2ccc(F)cc2F)cn1)NC1CCCC1 | 5.692%
23 | O=C(O)C(F)(F)F.O=C(O)C(F)(F)F.c1cncc(C2COC3(CCN(CC4CCOCC4)CC3)C2)c1 (centres undefined) | 107.8%
24 | CCN1CCOCC2(CCCN(C(=O)c3cnccn3)C2)C1 (centres undefined) | 95.08%
25 | COc1c(CNCC(O)c2ccccc2F)c(C(C)C)nn1C (centres undefined) | 91.26%

Row | SMILES | Percent Effect
26 | O=C(O)C(F)(F)F.O=C(O)C(F)(F)F.c1csc(CN2CCC3(COCCN(CC4CC4)C3)C2)n1 (centres undefined) | 26.97%
27 | FC(F)Oc1ccc(CN2CCOC3(CCOCC3)C2)cc1Cl | 7.261%
28 | c1ccc2oc(N3CCCC4(CCOC4)C3)nc2c1 (centres undefined) | -10.39%
29 | O=C(CC1CC1)N[C@@H]1CN(C(=O)c2cccs2)C[C@@H]2CCCO[C@@H]21 | 73.18%
30 | Cn1ccc2c(-c3cc(N)nc(N4CCOCC4)n3)ccnc21 | 88.78%
31 | Cc1nc(CN2CCC3(CC2)NC(=O)CC3c2cccnc2)cs1 (centres undefined) | 101%
32 | O=c1nc(SCc2ccncc2)c2c(n1CCO)CCCC2 | -12.21%
33 | COc1cc(N2CCc3ncnc(-c4ccncc4)c3CC2)ncn1.O=C(O)C(F)(F)F | 4.079%
34 | O=C(Cc1cccc(F)c1F)NC1COc2ccccc2C1=O (centres undefined) | 2.844%
35 | COCCN1CCC2(CC1)CC(NCc1cncn1C)c1ccccc12.O=C(O)C(F)(F)F.O=C(O)C(F)(F)F (centres undefined) | -4.638%
36 | CC(=O)c1cccc(OCCCC(=O)NCC2CCCN2C)c1 (centres undefined) | -10.21%
37 | Cn1cc(CN2CCCC3(CCN(C(=O)c4ccoc4)C3)C2)cn1 (centres undefined) | -4.278%
38 | CCc1nnsc1C(=O)N1CCN(CC(O)CC)CC1 (centres undefined) | -1.027%
39 | c1ccc(-c2cc(CN3C[C@@H]4CC[C@H](C3)N(CC3CCC3)C4)on2)cc1 | 10.47%
40 | COc1cccc(CC(=O)N2CCN(c3cccc(C)c3)C(C)C2)c1 (centres undefined) | 0.04468%
41 | Cc1cccc(NC(=O)CNC(=O)c2ccccc2F)c1 | -4.999%
42 | CN(C)C(=O)CN1CCCC1c1nccnc1Nc1ccccn1 (centres undefined) | 99.96%
43 | Cc1nc2c(c(C)c1CC(=O)NCc1cccs1)c(=O)[nH]n2C | 165.2%
44 | O=C(NCC1CCOCC1)[C@@H]1C[C@@H]2[C@@H](CCN2Cc2nccs2)O1.O=C(O)C(F)(F)F | 97.65%
45 | CN(Cc1ccncc1)C1CCC[C@@H]2CN(c3ncccn3)C[C@H]12 (some centres undefined) | -7.905%
46 | c1csc(CN2CC[C@H]3O[C@@H](COCC4CC4)CC[C@H]32)c1 | -24.01%
47 | Cc1cc(F)ccc1OC1(C(=O)O)CCN(Cc2ccncc2)CC1 | 7.519%
48 | CN(C)CCN1Cc2ncn(C)c2C(COCC(=O)N(C)C)C1 (centres undefined) | 87.7%
49 | Cc1nc(N)cc(C2CN(C(=O)c3ccn(C)n3)CCO2)n1 (centres undefined) | -11.99%

Reference: ChEMBL document CHEMBL3988442, “University of Dundee, Small-Polar-MMV Screening Library” (2021)
